Test systems include SK-MEL-2 melanoma; EKVX NSCLC; SN12C renal; UO-31 renal; TK-10 renal; ACHN renal; CAKI-1 renal; A498 renal; CCRF-CEM leukemia; MOLT-4 leukemia; RPMI-8226 leukemia; OVCAR-8 ovarian; OVCAR-5 ovarian; OVCAR-4 ovarian; SK-OV-3 ovarian; IGROV1 ovarian; HS 578T breast; NCI/ADR-RES ovarian; OVCAR-3 ovarian.
Test in all cases: NCI-60 one-dose screen, 48 h (100 = growth as untreated, 0 = no growth, -100 = all killed)
Holding throughout (conditions): 10 µM unless noted

About 83,000 compounds went through this panel and 20% of them were active in at least one assay; those are over-represented in the sample as a whole.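 Testing used 96-well plates and a 48-hour single-concentration exposure. Example: -40 means 40% of the starting cells died.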 Unmarked numbers belong to inactive results. Activity calls are given as the source filed them. Rule for the calls: active = growth percent below 10; inactive = the rest.

With `COc1ccc(NC(=O)CSc2nnc(-c3cc(-c4ccc(S(N)(=O)=O)cc4)nc4ccccc34)n2-c2ccccc2)cc1`, the growth was 93% in the assay with SK-MEL-2 melanoma; 78.5% with EKVX NSCLC; 81.6% in the assay with SN12C renal; 74.5% in the assay with UO-31 renal; 103% with TK-10 renal; 81.6% in the assay with ACHN renal. Besides, the growth in the assay on CAKI-1 renal was 61.2%; in the assay on A498 renal, 54.3%; in the assay with CCRF-CEM leukemia, 73.2%; in the assay on MOLT-4 leukemia it was 58%; with RPMI-8226 leukemia it was 57.9%; in the assay with OVCAR-8 ovarian, 75.4%. Further, the growth in the assay with OVCAR-5 ovarian is 92.8%; with OVCAR-4 ovarian it was 88.6%; with SK-OV-3 ovarian, 89.8%; in the assay on IGROV1 ovarian it was 77.9%; with HS 578T breast it was 75.6%; with NCI/ADR-RES ovarian it was 104%.

On to `COc1ccc2c(c1)O/C(=C\c1cccc(OCC(=O)Nc3nc4ccccc4s3)c1)C2=O`, for which the growth was 91.8% in the assay on SK-MEL-2 melanoma; 100% in the assay on EKVX NSCLC; 43.7% with SN12C renal; -61.3% (active) in the assay on UO-31 renal; 132% with TK-10 renal; 98.2% in the assay on ACHN renal. For the same compound, the growth is -88.3% (active) in the assay with CAKI-1 renal; 110% in the assay on A498 renal; -61.4% (active) in the assay with CCRF-CEM leukemia; 18.4% with MOLT-4 leukemia; 53.4% with RPMI-8226 leukemia; 5.46% (active) in the assay with OVCAR-8 ovarian. The growth in the assay on OVCAR-5 ovarian is 95.7%; with OVCAR-4 ovarian it was 81.7%; with SK-OV-3 ovarian it was 99.1%; in the assay with OVCAR-3 ovarian it was 88.6%; in the assay on HS 578T breast, 93.8%; in the assay with NCI/ADR-RES ovarian, -60.1% (active).

Consider `N#Cc1c2c(nn(-c3ccccc3)c1=O)C(O)=C([N+](=O)[O-])C(c1ccccc1)C2` (centres undefined), for which the growth in the assay with SK-MEL-2 melanoma was 89%; in the assay with EKVX NSCLC it was 83.8%; in the assay with SN12C renal, 89.7%; in the assay with UO-31 renal, 64%; in the assay on TK-10 renal it was 99.1%; in the assay on ACHN renal it was 74.3%. Further, the growth is 81.9% with CAKI-1 renal; 90.7% with A498 renal; 58% in the assay on CCRF-CEM leukemia; 67.5% in the assay on MOLT-4 leukemia; -6.06% (active) in the assay with RPMI-8226 leukemia; 81.6% in the assay on OVCAR-8 ovarian. In addition, the growth in the assay with OVCAR-5 ovarian is 110%; with OVCAR-4 ovarian, 73.8%; in the assay with IGROV1 ovarian, 50.6%; with OVCAR-3 ovarian, 76.4%; in the assay with HS 578T breast it was 91%; with NCI/ADR-RES ovarian, 93.5%.

As to `CCOC(=O)c1ccc(N2NC(=O)/C(=C/c3ccc([N+](=O)[O-])o3)C2=O)cc1`, the growth is 31.8% in the assay on SK-MEL-2 melanoma; 111% in the assay on EKVX NSCLC; 119% with SN12C renal; 100% with UO-31 renal; 106% with TK-10 renal; 104% in the assay with ACHN renal. Also, the growth in the assay on CAKI-1 renal is 108%; in the assay on A498 renal, 109%; with CCRF-CEM leukemia, 89.3%; in the assay with MOLT-4 leukemia, 105%; in the assay with RPMI-8226 leukemia, 90.7%; in the assay with OVCAR-8 ovarian it was 97.9%. The growth in the assay with OVCAR-5 ovarian is 108%; in the assay with OVCAR-4 ovarian it was 110%; in the assay on SK-OV-3 ovarian, 117%; in the assay with OVCAR-3 ovarian it was 88.7%; in the assay on HS 578T breast, 113%; in the assay on NCI/ADR-RES ovarian, 111%.

`COc1ccc(/C=N/C2=C(C#N)C(c3ccc(OC)cc3)c3ccc4ccccc4c3O2)cc1` (centres undefined): the growth in the assay with SK-MEL-2 melanoma was 84.4%; in the assay on EKVX NSCLC, 85.1%; with SN12C renal it was 76.5%; with UO-31 renal, 53.7%; with TK-10 renal it was 87.1%; in the assay on ACHN renal it was 81.4%. The growth is 37.3% in the assay on CAKI-1 renal; 26.6% with A498 renal; 77.4% with CCRF-CEM leukemia; 60.2% in the assay with MOLT-4 leukemia; 81.7% with RPMI-8226 leukemia; 84.7% in the assay on OVCAR-8 ovarian. In addition, the growth in the assay on OVCAR-5 ovarian is 104%; in the assay on SK-OV-3 ovarian, 77.6%; with IGROV1 ovarian, 56.2%; in the assay on OVCAR-3 ovarian, 78.9%; with HS 578T breast, 84.2%; in the assay with NCI/ADR-RES ovarian, 45%.

For `CCOC(=O)C/C(C)=N\NC(=O)c1ccncc1`, the growth is 120% in the assay with SK-MEL-2 melanoma; 89.6% in the assay with EKVX NSCLC; 99.9% in the assay with SN12C renal; 101% with UO-31 renal; 95.8% in the assay on TK-10 renal; 103% in the assay on ACHN renal. Further, the growth is 52.4% in the assay on CAKI-1 renal; 96.8% in the assay with A498 renal; 99.7% in the assay on CCRF-CEM leukemia; 93.9% with MOLT-4 leukemia; 90% in the assay on RPMI-8226 leukemia; 99.2% with OVCAR-8 ovarian. For the same compound, the growth was 98.3% in the assay with OVCAR-5 ovarian; 98.2% in the assay on OVCAR-4 ovarian; 101% in the assay with SK-OV-3 ovarian; 105% in the assay with OVCAR-3 ovarian; 115% in the assay with HS 578T breast; 98% in the assay with NCI/ADR-RES ovarian.

As to `CC(C)CC(NC(=O)CN(Cc1ccccc1)S(C)(=O)=O)C(=O)O` (centres undefined), the growth in the assay on SK-MEL-2 melanoma was 125%; with EKVX NSCLC it was 97.9%; in the assay on SN12C renal it was 108%; in the assay with UO-31 renal, 96.7%; in the assay with TK-10 renal, 93.9%; with ACHN renal it was 102%. Besides, the growth with CAKI-1 renal is 62.2%; in the assay on A498 renal, 95.3%; in the assay on CCRF-CEM leukemia it was 98.2%; in the assay on MOLT-4 leukemia, 94.7%; with RPMI-8226 leukemia, 102%; in the assay on OVCAR-8 ovarian it was 100%. The growth in the assay on OVCAR-5 ovarian is 94%; in the assay with OVCAR-4 ovarian, 104%; in the assay on SK-OV-3 ovarian, 90.9%; in the assay on OVCAR-3 ovarian, 96.6%; in the assay on HS 578T breast, 91.6%; in the assay on NCI/ADR-RES ovarian, 98.9%.

In the case of `Cc1ccc(N2CCN(C(=S)c3cccs3)CC2)cc1`, the growth in the assay with SK-MEL-2 melanoma was 94.9%; in the assay on EKVX NSCLC, 108%; in the assay on SN12C renal, 102%; with UO-31 renal, 94.8%; with TK-10 renal, 87.3%; in the assay on ACHN renal, 120%. Further, the growth in the assay on CAKI-1 renal is 96.4%; in the assay with A498 renal, 99.1%; in the assay on CCRF-CEM leukemia, 95.3%; in the assay with MOLT-4 leukemia, 93.6%; in the assay with RPMI-8226 leukemia, 95.6%; in the assay with OVCAR-8 ovarian, 100%. Moreover, the growth in the assay with OVCAR-5 ovarian was 96.8%; in the assay with SK-OV-3 ovarian, 106%; with IGROV1 ovarian it was 99.3%; with OVCAR-3 ovarian, 113%; in the assay on HS 578T breast, 124%; in the assay on NCI/ADR-RES ovarian, 112%.

These data come from PubChem BioAssay (NCI).
